Assay results: PubChem BioAssay (EPA / NIEHS)
Results filed as inconclusive are left out. Activity calls are given as the source filed them. How the source made its calls, unless noted: active means hit-call score of the fitted dose curve at least 0.9, where 1 is the maximum; inactive means score below 0.9.

Tests used:
[1] = ACEA_ER_80hr: ACEA Biosciences xCELLigence Real-Time Cell Analysis on Estrogen Receptor Agonism for Proliferation (AID 2282667; active means hit-call score of the fitted dose curve at least 0.9, where 1 is the maximum); conditions: T47D proliferation, impedance (xCELLigence), 80 h
Method in brief: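 Cell-growth kinetics were measured by impedance in T47D cells treated continuously with compound (top 100 uM final, 1:4 steps, 8 points). Activity at 80 h was scored as signal gain over the DMSO baseline.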

[2] = ATG_CRE_CIS: Attagene CIS-FACTORIAL HepG2 Assay for human cAMP Responsive Element (CRE) binding protein 3 (AID 2282926); conditions: HepG2 CRE cis-reporter, Attagene multiplexed mRNA; actives raise or lower the signal
Method in brief: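 Cells carrying cis-regulated reporter constructs respond through their own endogenous factors. After 24 h treatment, RNA is reverse-transcribed, amplified, labelled and sized by capillary electrophoresis; up- and down-regulation are both scored against vehicle.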

[3] = biological target: CCAAT/enhancer-binding protein beta (Homo sapiens) (UniProt P17676); assay: ATG_C_EBP_CIS: Attagene CIS-FACTORIAL HepG2 Assay for human CCAAT/Enhancer Binding Protein (C/EBP) beta (AID 2282927); conditions: HepG2 Attagene cis-factorial transcription factor reporter; actives raise or lower the signal
Sequence of CCAAT/enhancer-binding protein beta (Homo sapiens) (P17676 whole entry, looked up): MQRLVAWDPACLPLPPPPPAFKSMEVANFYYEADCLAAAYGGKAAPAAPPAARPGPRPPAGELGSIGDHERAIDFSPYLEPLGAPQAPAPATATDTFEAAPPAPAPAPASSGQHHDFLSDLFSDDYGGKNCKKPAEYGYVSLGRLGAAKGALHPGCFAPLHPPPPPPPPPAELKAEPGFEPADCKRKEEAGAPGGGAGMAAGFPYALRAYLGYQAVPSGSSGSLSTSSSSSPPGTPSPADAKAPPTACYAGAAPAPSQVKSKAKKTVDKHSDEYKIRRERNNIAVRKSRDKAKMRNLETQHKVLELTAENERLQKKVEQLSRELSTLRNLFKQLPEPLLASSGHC
Method in brief: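 HepG2, transient MRTU transfection, 24 h treatment. RT-PCR plus CE fluorescence; DMSO negative control, bidirectional fit.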

[4] = ATG_CMV_CIS: Attagene CIS-FACTORIAL HepG2 Assay for human CMV (Internal Marker) (AID 2282928); conditions: HepG2 CMV promoter reporter, transcription factor profiling; actives raise or lower the signal;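 further: endpoint acts as a background internal control marker rather than a target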
Method in brief: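 24 h chemical treatment, HepG2 with transient multi-reporter transfection; RNA → oligo(dT) RT → PCR → 6-FAM extension → HpaI digest → CE fluorescence. Bidirectional fit, DMSO negative control.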

[5] = ATG_DR4_LXR_CIS: Attagene CIS-FACTORIAL HepG2 Assay for human Liver X Receptor (LXR), DR4 submotif (AID 2282929); conditions: HepG2 Attagene DR4 cis-reporter, mRNA transcription; actives raise or lower the signal
Method in brief: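 DR4 cis-reporter in HepG2, 24 h exposure. Detection: RT-PCR, 6-FAM labelling, CE fragment analysis. Endpoint fitted bidirectionally, DMSO = baseline.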

[6] = biological target: Aryl hydrocarbon receptor (Homo sapiens) (UniProt P35869); assay: ATG_Ahr_CIS: Attagene CIS-FACTORIAL HepG2 Assay for human Aryl Hydrocarbon Receptor (Ahr) (AID 2282930); conditions: HepG2 AhR cis-factorial reporter transcription; actives raise or lower the signal
Sequence of Aryl hydrocarbon receptor (Homo sapiens) (P35869 whole entry, looked up): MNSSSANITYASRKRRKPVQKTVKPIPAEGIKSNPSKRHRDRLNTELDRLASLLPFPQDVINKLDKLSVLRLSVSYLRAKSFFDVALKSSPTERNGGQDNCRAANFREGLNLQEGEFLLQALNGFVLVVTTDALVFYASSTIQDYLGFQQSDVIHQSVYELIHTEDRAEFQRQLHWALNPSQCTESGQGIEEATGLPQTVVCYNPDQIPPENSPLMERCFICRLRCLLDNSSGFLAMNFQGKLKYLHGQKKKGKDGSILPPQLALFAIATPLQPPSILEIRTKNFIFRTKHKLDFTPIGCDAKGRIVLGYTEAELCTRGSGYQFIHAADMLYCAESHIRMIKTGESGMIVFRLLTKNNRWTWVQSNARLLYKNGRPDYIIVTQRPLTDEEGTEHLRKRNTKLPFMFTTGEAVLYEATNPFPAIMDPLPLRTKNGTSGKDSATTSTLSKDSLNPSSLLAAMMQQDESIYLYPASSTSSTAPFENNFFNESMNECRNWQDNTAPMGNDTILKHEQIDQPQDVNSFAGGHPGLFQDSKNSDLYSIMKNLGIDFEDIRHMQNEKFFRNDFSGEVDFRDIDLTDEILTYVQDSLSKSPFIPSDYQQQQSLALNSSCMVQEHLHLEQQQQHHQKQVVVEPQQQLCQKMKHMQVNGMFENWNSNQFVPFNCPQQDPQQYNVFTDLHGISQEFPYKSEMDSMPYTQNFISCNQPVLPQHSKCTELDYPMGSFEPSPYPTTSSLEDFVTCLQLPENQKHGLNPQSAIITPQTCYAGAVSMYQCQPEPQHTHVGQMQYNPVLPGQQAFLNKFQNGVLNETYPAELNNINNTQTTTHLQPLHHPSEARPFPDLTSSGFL
Method in brief: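 Endogenous factor activity is tracked through cis-promoter reporter units transfected into HepG2 cells. Transcript levels at 24 h are read by fluorescent RT-PCR and capillary electrophoresis, with activity in either direction scored relative to DMSO.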

[7] = ATG_AP_1_CIS: Attagene CIS-FACTORIAL HepG2 Assay for human Activator Protein 1 (AP-1) (AID 2282931); conditions: HepG2 Attagene cis-factorial AP-1 reporter mRNA; actives raise or lower the signal
Method in brief: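 Cis-regulated reporter units transiently expressed in HepG2 report endogenous transcription-factor activity. Signal: reporter mRNA at 24 h, via RT-PCR and fluorescent capillary electrophoresis. Endpoint derived by bidirectional fitting, DMSO as negative control.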

[8] = ATG_AP_2_CIS: Attagene CIS-FACTORIAL HepG2 Assay for human Activator Protein 2 (AP-2) (AID 2282932); conditions: HepG2 AP-2 cis-reporter, Attagene transcription factor profiling; actives raise or lower the signal
Method in brief: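 Read-out: fluorescent reporter mRNA via RT-PCR and capillary electrophoresis, 24 h post-dose in transiently transfected HepG2. Endogenous factors drive cis-promoter reporters; gain or loss of signal fitted bidirectionally against DMSO.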

[9] = biological target: Transcription factor E2F1 (Homo sapiens) (UniProt Q01094); assay: ATG_E2F_CIS: Attagene CIS-FACTORIAL HepG2 Assay for human E2F Transcription Factor 1 (AID 2282935); conditions: HepG2 Attagene cis-reporter, E2F reporter RNA transcripts; actives raise or lower the signal
Sequence of Transcription factor E2F1 (Homo sapiens) (Q01094 whole entry, looked up): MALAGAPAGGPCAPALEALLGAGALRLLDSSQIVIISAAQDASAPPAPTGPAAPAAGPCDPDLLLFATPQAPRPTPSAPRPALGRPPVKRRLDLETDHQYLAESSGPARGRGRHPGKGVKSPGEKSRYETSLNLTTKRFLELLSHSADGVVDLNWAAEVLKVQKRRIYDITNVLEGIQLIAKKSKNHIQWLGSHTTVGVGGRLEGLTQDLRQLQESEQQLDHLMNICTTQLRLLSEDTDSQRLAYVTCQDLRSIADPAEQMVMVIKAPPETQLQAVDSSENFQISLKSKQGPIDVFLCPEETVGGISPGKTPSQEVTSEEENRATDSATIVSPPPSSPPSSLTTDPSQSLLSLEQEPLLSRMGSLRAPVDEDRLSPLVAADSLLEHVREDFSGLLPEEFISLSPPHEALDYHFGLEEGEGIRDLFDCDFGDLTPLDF
Method in brief: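 Transient MRTU transfection of HepG2; 24 h compound exposure; RNA → oligo(dT) RT → PCR → FAM label → HpaI cut → CE fluorescence. Gain/loss of signal fit against DMSO.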

[10] = ATG_E_Box_CIS: Attagene CIS-FACTORIAL HepG2 Assay for human Enhancer Box (E-box) (AID 2282936); conditions: HepG2 E-box cis-reporter transcription, actives raise or lower the signal
Method in brief: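 Transiently transfected HepG2, endogenous TF-driven reporters, 24 h dosing. Readout: RT-PCR plus capillary electrophoresis of fluorescent reporter fragments. Gain or loss of signal fitted bidirectionally against DMSO baseline.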

[11] = ATG_M_61_CIS: Attagene CIS-FACTORIAL HepG2 Assay for M61 Transcription Factor (Internal Marker) (AID 2282937); conditions: HepG2 Attagene CIS-FACTORIAL M61 internal marker reporter; actives raise or lower the signal
Method in brief: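 Background-control endpoint: HepG2 cells with cis-regulated reporter constructs, 24 h exposure, reporter mRNA detected via fluorescent primer extension and capillary electrophoresis; values from bidirectional fitting with DMSO baseline.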

[12] = ATG_EGR_CIS: Attagene CIS-FACTORIAL HepG2 Assay for human Early Growth Response 1 (EGR1) (AID 2282938); conditions: HepG2 Attagene CIS-FACTORIAL EGR reporter mRNA; actives raise or lower the signal
Method in brief: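 Endpoint derived by bidirectional fitting versus DMSO vehicle. Method: cis-promoter reporter units transfected into HepG2, 24 h dosing, RNA isolation, RT-PCR with 6-FAM primer extension and HpaI digestion, then capillary electrophoresis fluorescence detection.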

[13] = ATG_M_19_CIS: Attagene CIS-FACTORIAL HepG2 Assay for M19 Transcription Factor (Internal Marker) (AID 2282939); conditions: HepG2 Attagene CIS-FACTORIAL M19 internal marker reporter; actives raise or lower the signal
Method in brief: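 HepG2 cells transiently transfected with cis-regulated multiple reporter transcription units were dosed for 24 h; reporter mRNA was quantified by RT-PCR, 6-FAM primer-extension labelling, HpaI digestion and capillary electrophoresis, with bidirectional fitting against DMSO baseline.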

[14] = ATG_ERE_CIS: Attagene CIS-FACTORIAL HepG2 Assay for Estrogen Response Element (ERE) (AID 2282940); conditions: HepG2 ERE cis-reporter, Attagene RNA transcript; actives raise or lower the signal
Method in brief: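 HepG2 cells transiently transfected with cis-promoter-driven multiplexed reporter transcription units report endogenous TF activity. After 24 h compound exposure, reporter mRNA is quantified by RT-PCR with capillary electrophoresis fluorescence; bidirectional fitting versus DMSO baseline.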

[15] = ATG_Ets_CIS: Attagene CIS-FACTORIAL HepG2 Assay for human Erythroblast Transformation Specific (ETS) (AID 2282941); conditions: HepG2 ETS cis-reporter transcription, actives raise or lower the signal
Method in brief: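 Cis-regulated reporter mRNA induction in HepG2 (transient transfection), 24 h exposure, RT-PCR plus capillary electrophoresis detection; DMSO serves as negative control and baseline.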

[16] = biological target: Hepatocyte nuclear factor 3-beta (Homo sapiens) (UniProt Q9Y261); assay: ATG_FoxA2_CIS: Attagene CIS-FACTORIAL HepG2 Assay for human Forkhead box A2 (FOXA2) (AID 2282942); conditions: HepG2 cis-reporter transcription factor activity, 24 h; actives raise or lower the signal
Sequence of Hepatocyte nuclear factor 3-beta (Homo sapiens) (Q9Y261 whole entry, looked up): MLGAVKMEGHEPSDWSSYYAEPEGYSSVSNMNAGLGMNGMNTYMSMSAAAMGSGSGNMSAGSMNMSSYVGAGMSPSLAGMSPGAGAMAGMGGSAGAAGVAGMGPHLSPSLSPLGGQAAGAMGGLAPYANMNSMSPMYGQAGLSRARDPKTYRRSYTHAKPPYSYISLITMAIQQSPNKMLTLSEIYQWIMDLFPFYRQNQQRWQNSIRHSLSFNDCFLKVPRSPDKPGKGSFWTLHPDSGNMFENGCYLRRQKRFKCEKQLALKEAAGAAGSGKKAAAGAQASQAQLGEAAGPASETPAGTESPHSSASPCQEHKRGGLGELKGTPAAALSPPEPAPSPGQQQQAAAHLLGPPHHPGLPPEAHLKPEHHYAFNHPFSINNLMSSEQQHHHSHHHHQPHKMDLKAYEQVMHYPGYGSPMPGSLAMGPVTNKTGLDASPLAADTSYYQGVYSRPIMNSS
Method in brief: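 Measured: reporter mRNA induction or loss in HepG2 transiently carrying multiple cis-regulated reporter units, 24 h after dosing. Quantified by RT-PCR plus capillary electrophoresis, normalised to DMSO.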

[17] = ATG_FoxO_CIS: Attagene CIS-FACTORIAL HepG2 Assay for human Forkhead box O (FoxO) (AID 2282943); conditions: HepG2 Attagene cis-reporter, FoxO element, mRNA; actives raise or lower the signal
Method in brief: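 Transfected HepG2 reporter cells exposed to test chemical for 24 h; reporter RNA measured by reverse transcription, PCR and fluorescent capillary electrophoresis; curves fitted for increases and decreases against DMSO.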

[18] = ATG_GATA_CIS: Attagene CIS-FACTORIAL HepG2 Assay for human GATA Binding Protein (AID 2282944); conditions: HepG2 GATA cis-element reporter, Attagene multiplex mRNA; actives raise or lower the signal
Method in brief: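 HepG2 cells transiently transfected with multiplexed cis-element reporter units reflecting endogenous transcription factor activity; reporter mRNA measured after 24 h dosing by RT-PCR, 6-FAM labeling, HpaI digestion and capillary electrophoresis. Bidirectional fitting versus DMSO baseline.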

[19] = ATG_BRE_CIS: Attagene CIS-FACTORIAL HepG2 Assay for human Bone Morphogenetic Protein (BMP) Response Element (BRE) (AID 2282933); conditions: HepG2 BMP response element reporter, Attagene transcription factor profiling; actives raise or lower the signal
Method in brief: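 HepG2 cells transiently transfected with multiplexed cis-element reporter units were dosed with chemical for 24 h. Reporter mRNA was measured by RT-PCR with fluorescent labelling, HpaI digestion and capillary electrophoresis; bidirectional fitting relative to DMSO.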

[20] = biological target: Retinoic acid receptor alpha (Homo sapiens) (UniProt P10276); assay: ATG_DR5_RAR_CIS: Attagene CIS-FACTORIAL HepG2 Assay for human Retinoic Acid Receptor Alpha (RARE), DR5 submotif (AID 2282934); conditions: HepG2 Attagene cis-factorial RARE DR5 reporter, mRNA; actives raise or lower the signal
Sequence of Retinoic acid receptor alpha (Homo sapiens) (P10276 whole entry, looked up): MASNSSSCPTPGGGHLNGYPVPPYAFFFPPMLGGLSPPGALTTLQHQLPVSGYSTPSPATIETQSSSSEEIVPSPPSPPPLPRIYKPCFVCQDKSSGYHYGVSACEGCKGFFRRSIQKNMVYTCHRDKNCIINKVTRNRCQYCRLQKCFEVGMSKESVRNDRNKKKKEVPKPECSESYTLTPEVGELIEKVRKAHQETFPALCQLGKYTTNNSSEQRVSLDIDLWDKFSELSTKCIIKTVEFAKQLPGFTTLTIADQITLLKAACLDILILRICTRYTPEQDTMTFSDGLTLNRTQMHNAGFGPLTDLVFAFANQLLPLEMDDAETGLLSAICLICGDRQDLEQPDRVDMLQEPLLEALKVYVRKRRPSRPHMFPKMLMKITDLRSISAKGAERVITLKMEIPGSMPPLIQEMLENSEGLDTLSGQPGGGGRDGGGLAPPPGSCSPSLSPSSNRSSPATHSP
Method in brief: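 After 24 h of chemical exposure, transiently transfected HepG2 cells were lysed for total RNA; the DR5-regulated reporter transcript was quantified via RT-PCR and capillary electrophoresis, with activity fitted bidirectionally against DMSO.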

Measured: AC50

CCn1c2ccccc2c2ccccc21
active: [4] 57.4 µM | [7] 164 µM
not listed: [19] | [20]
inactive: all other assays above

O=C(Cl)c1ccc(Cl)cc1Cl
not listed: [20]
inactive: all other assays above

Brc1nc2ccccc2s1
active: [1] 0.0408 µM | [5] 100 µM | [6] 2.56 µM | [7] 65.1 µM | [10] 100 µM
not listed: [20]
inactive: all other assays above

CCN(CC)c1ccc(N=Nc2ccccc2)cc1
active: [1] 50 µM | [6] 5.68 µM | [19] 78.8 µM | [10] 20.9 µM | [12] 12.3 µM
not listed: [7] | [16]
inactive: all other assays above

CCOCOCC
not listed: [16] | [19]
inactive: all other assays above

CN(N=O)C(=O)N[C@@H]1[C@@H](O)[C@H](O)[C@@H](CO)O[C@@H]1O
not listed: [19]
inactive: all other assays above

NCC(F)(F)C(F)(F)C(F)(F)C(F)(F)C(F)(F)C(F)(F)C(F)(F)C(F)(F)F
not listed: [19] | [20]
inactive: all other assays above

Cc1ccc(O)c(-n2nc3ccccc3n2)c1
active: [6] 7.41 µM | [14] 10.4 µM
not listed: [16] | [19] | [20]
inactive: all other assays above

CCCCCC/C=C/CCCCCCCC(=O)O
not listed: [16] | [19]
inactive: all other assays above

CCN=C1C=CC(=C(c2ccc(N(CC)CC)cc2)c2ccc(N(CC)CC)cc2)c2ccccc21
active: [2] 1.17 µM | [3] 0.0334 µM | [4] 0.905 µM | [5] 0.655 µM | [6] 0.0482 µM | [8] 3.68 µM | [19] 0.0688 µM | [10] 2.01 µM | [12] 0.78 µM
not listed: [7]
inactive: all other assays above

FC(F)(F)C(F)(F)C(F)(F)C(F)(F)C(F)(F)C(F)(F)C(F)(F)CCI
not listed: [7]
inactive: all other assays above

CC(=O)c1ccccc1N
not listed: [19] | [20]
inactive: all other assays above

OCCCC(F)(F)C(F)(F)C(F)(F)C(F)(F)C(F)(F)C(F)(F)C(F)(F)C(F)(F)F
active: [1] 21 µM | [19] 64.3 µM
not listed: [16] | [20]
inactive: all other assays above

CCN(CC)c1ccc2c(c1)Oc1cc(N(CC)CC)ccc1C21OC(=O)c2ccccc21
active: [6] 7.41 µM
not listed: [19] | [20]
inactive: all other assays above
